Data on 34 compounds can be found in ChEMBL document CHEMBL1961873, “Compounds: GSK PKIS; Assays: Nanosyn kinase panel” (2012).

Structures are written as SMILES.

Chain of Tyrosine-protein kinase Fes/Fps (Homo sapiens) (P07332 whole entry): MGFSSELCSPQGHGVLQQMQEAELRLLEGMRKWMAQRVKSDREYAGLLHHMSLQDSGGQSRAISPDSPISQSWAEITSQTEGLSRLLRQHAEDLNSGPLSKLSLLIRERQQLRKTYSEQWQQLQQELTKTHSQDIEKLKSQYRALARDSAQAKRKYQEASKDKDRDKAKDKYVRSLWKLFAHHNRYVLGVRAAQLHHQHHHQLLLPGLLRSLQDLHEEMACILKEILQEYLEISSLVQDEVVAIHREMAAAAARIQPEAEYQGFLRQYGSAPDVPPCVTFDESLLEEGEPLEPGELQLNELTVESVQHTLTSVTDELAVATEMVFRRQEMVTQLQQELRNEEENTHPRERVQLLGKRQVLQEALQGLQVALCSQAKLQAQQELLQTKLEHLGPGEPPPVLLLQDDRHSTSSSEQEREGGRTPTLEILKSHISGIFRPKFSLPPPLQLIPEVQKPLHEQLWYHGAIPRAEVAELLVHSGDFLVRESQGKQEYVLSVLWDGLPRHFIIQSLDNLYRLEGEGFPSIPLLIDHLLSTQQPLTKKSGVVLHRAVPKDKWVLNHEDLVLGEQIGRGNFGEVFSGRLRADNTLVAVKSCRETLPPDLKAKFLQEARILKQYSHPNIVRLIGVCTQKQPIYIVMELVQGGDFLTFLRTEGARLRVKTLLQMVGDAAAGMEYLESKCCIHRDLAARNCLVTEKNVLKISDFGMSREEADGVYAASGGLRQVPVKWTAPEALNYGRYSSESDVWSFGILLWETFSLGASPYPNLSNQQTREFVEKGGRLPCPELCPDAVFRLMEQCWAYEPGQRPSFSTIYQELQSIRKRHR

The target in the first assay is Tyrosine-protein kinase Fer (Homo sapiens) (UniProt P16591). As to conditions: at 1 µM.
Chain of Tyrosine-protein kinase Fer (Homo sapiens) (P16591 whole entry, looked up): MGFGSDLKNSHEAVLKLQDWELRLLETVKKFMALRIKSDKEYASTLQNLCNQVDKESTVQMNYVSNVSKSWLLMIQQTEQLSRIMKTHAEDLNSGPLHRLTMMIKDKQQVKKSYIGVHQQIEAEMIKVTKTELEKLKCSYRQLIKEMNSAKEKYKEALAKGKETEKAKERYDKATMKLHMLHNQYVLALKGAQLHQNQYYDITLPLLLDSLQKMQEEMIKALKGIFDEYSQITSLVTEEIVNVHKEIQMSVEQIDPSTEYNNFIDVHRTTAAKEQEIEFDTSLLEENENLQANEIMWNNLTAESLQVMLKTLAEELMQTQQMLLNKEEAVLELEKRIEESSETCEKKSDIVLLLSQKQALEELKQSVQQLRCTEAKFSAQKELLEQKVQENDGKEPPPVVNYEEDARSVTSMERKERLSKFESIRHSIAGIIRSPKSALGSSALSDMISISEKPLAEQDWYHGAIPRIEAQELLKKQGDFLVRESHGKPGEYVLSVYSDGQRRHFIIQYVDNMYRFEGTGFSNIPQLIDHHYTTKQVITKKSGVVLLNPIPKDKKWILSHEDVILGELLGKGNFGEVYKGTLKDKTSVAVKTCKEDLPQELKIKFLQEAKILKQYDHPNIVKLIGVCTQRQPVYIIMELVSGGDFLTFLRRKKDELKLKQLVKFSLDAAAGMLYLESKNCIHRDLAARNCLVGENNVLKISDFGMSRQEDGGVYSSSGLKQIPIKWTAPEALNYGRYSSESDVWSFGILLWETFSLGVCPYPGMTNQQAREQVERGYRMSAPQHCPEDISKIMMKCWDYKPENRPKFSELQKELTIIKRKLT
Regarding `CCCN(CCS(C)(=O)=O)Cc1ccc(-c2ccc3ncnc(Nc4ccc(OCc5cccc(F)c5)c(Cl)c4)c3c2)o1`, the inhibition worked out at 5.25%.
For the compound `Cc1ccc2c(-c3ccnc(Nc4ccccc4)n3)c(-c3ccc(F)cc3)nn2n1`, the inhibition was 8.06%.
In the case of `Fc1ccc(-c2cc(-c3c[nH]nc3-c3ccccn3)ccn2)cc1`, the inhibition came to 5.23%.
Take `FC(F)(F)c1cccc(-c2nn3ncccc3c2-c2ccnc(Nc3ccc4c(c3)OCCO4)n2)c1`: the inhibition is 10.8%.
Same read-out and setting: the value for `N#Cc1c(NC(=O)CN2CCOCC2)sc2c1CCCC2` was 9.05%.
Regarding `c1ccc(COc2ccc(Nc3ncnc4ccc(-c5ccco5)cc34)cc2)cc1`, the inhibition was 4.05%.
On the same count and under the same terms, for `Fc1ccc(-c2nn3ccccc3c2-c2ccncc2)cc1` the value was 0.75%.
The same measure, in the same setting: the value for `Cc1cccc(Nc2ncc(-c3ccccc3)o2)c1` was 7.96%.
With `COc1cc2c(cc1Nc1nc(Nc3ccsc3C(N)=O)c3cc[nH]c3n1)N(C(=O)CN(C)C)CCC2(C)C`, the inhibition came to 94.8%.
With `c1cc(-c2cnn3nc(N4CCOCC4)ccc23)nc(NC2CC2)n1`, the inhibition is 1.58%.
On to `CC(=O)NCc1cccc(C#Cc2cncnc2Nc2ccc(OCc3cccc(F)c3)c(Cl)c2)c1`, for which the inhibition was determined as 0.86%.
As for `CC(=O)Nc1cccc(C#Cc2cncnc2Nc2ccc(OCc3cccc(F)c3)c(Cl)c2)c1`, the inhibition was 1.14%.
Consider `Nc1nc(-c2cccc(Cl)c2)c(-c2ccc3ncccc3n2)s1`, for which the inhibition was determined as 3.32%.
On the same count and under the same terms, for `COc1ccc(-c2oc3ncnc(N)c3c2-c2ccc(NC(=O)Nc3cc(C(F)(F)F)ccc3F)cc2)cc1` the value was 64.5%.
On to `CCNC(=O)O[C@H]1CN[C@H](C#Cc2cc3ncnc(Nc4ccc(OCc5cccc(F)c5)c(Cl)c4)c3s2)C1`, for which the inhibition was -0.34%.
With `O=C(O[C@H]1CN[C@H](C#Cc2cc3ncnc(Nc4ccc(Cc5ccccc5)cc4)c3s2)C1)N1CCOCC1`, the inhibition was -0.65%.
`CCn1c(-c2nonc2N)nc2ccccc21`: the inhibition amounted to 8.61%.
As to `COc1ccc2[nH]c3c4[nH]c5ccc(OC)cc5c4c4c(c3c2c1)C(=O)NC4=O`, the inhibition worked out at 67.7%.
Regarding `CCn1cc(-c2ccnc3[nH]ccc23)c(-c2cccc(NC(=O)Nc3ccc(OCc4ccccc4)cc3)c2)n1`, the inhibition was determined as 5.87%.
As to `Fc1ccc(-c2nn3ncccc3c2-c2ccnc(Nc3ccc4c(c3)OCCO4)n2)cc1`, the inhibition was found to be 13.8%.
With `CCN1CCC(CC(=O)Nc2n[nH]c3nnc(-c4cccc(F)c4F)cc23)CC1`, the inhibition was found to be 1.74%.
Turning to `CC(C)COC(=O)c1ccc2c(c1)/C(=C/Nc1ccc(S(N)(=O)=O)cc1)C(=O)N2`, the inhibition turned out to be 11.1%.
On to `COC(=O)Nc1nc2ccc(S(=O)(=O)c3ccc(NC(=O)Nc4cc(C(F)(F)F)ccc4F)cc3)cc2[nH]1`, for which the inhibition came out at 2.04%.
For the compound `CCOc1ccc2c(-c3ccnc(Nc4cccc(C(F)(F)F)c4)n3)cnn2n1`, the inhibition stood at 7.63%.
`COc1cccc(-n2ncc3c(N/N=C/c4ccc(F)cc4)ncnc32)c1`: the inhibition was 4.95%.
The same measure, in the same setting: the value for `COc1cc(Nc2nccc(Nc3ccc4c(C)n[nH]c4c3)n2)cc(OC)c1OC` was 36.1%; that for `CC1=C(C(=O)Nc2cc(Cl)c3[nH]ncc3c2)C(c2ccc(C(F)(F)F)cc2)CC(=O)N1` (configuration not stated) was 3.32%; that for `CCn1c(-c2nonc2N)nc2c(C#CC(C)(C)O)ncc(OC3CCNCC3)c21` was 3.91%.
For `CNC(=O)c1cccc(C#Cc2cncnc2Nc2ccc(OCc3cccc(F)c3)c(Cl)c2)c1`, the inhibition was 2.2%.
For the compound `COc1ccc(-c2cc3c(N)ncnc3o2)cc1`, the inhibition worked out at 1.69%.
Consider `COc1cc(/C=N/Nc2ncnc3[nH]ncc23)ccc1O`, for which the inhibition was determined as 14.3%.
The same measure, in the same setting: the value for `COc1cc2ncn(-c3cc(OCc4ccccc4C(F)(F)F)c(C(=O)N(C)C)s3)c2cc1OC` was 3.02%; that for `NS(=O)(=O)c1ccc(Nc2ncc(-c3ccccc3)o2)cc1` was 4.95%.

The next assay addresses Tyrosine-protein kinase Fes/Fps (Homo sapiens) (UniProt P07332). As to conditions: at 0.1 µM.
For the compound `CCCN(CCS(C)(=O)=O)Cc1ccc(-c2ccc3ncnc(Nc4ccc(OCc5cccc(F)c5)c(Cl)c4)c3c2)o1`, the inhibition worked out at 1.38%.
Still for that read-out and setting: the value for `Cc1ccc2c(-c3ccnc(Nc4ccccc4)n3)c(-c3ccc(F)cc3)nn2n1` was 2.61%.
For the compound `Fc1ccc(-c2cc(-c3c[nH]nc3-c3ccccn3)ccn2)cc1`, the inhibition stood at 2.57%.
Take `FC(F)(F)c1cccc(-c2nn3ncccc3c2-c2ccnc(Nc3ccc4c(c3)OCCO4)n2)c1`: the inhibition worked out at 1.96%.
For `N#Cc1c(NC(=O)CN2CCOCC2)sc2c1CCCC2`, the inhibition was found to be 3.37%.
`c1ccc(COc2ccc(Nc3ncnc4ccc(-c5ccco5)cc34)cc2)cc1`: the inhibition is 2.03%.
Turning to `Fc1ccc(-c2nn3ccccc3c2-c2ccncc2)cc1`, the inhibition amounted to 0.57%.
Same read-out and setting: the value for `Cc1cccc(Nc2ncc(-c3ccccc3)o2)c1` was 1.97%; that for `COc1cc2c(cc1Nc1nc(Nc3ccsc3C(N)=O)c3cc[nH]c3n1)N(C(=O)CN(C)C)CCC2(C)C` was 76.5%.
The same measure, in the same setting: the value for `c1cc(-c2cnn3nc(N4CCOCC4)ccc23)nc(NC2CC2)n1` was 3.42%; that for `CC(=O)NCc1cccc(C#Cc2cncnc2Nc2ccc(OCc3cccc(F)c3)c(Cl)c2)c1` was 0.32%.
Consider `CC(=O)Nc1cccc(C#Cc2cncnc2Nc2ccc(OCc3cccc(F)c3)c(Cl)c2)c1`, for which the inhibition is 3.02%.
With `Nc1nc(-c2cccc(Cl)c2)c(-c2ccc3ncccc3n2)s1`, the inhibition was found to be 3.08%.
On the same count and under the same terms, the value for `COc1ccc(-c2oc3ncnc(N)c3c2-c2ccc(NC(=O)Nc3cc(C(F)(F)F)ccc3F)cc2)cc1` was 3.91%; that for `CC(C)(CO)CNC(=O)c1ccc2c(c1)/C(=N/Nc1ccc(S(N)(=O)=O)cc1)C(=O)N2` was -0.1%.
In the case of `CCNC(=O)O[C@H]1CN[C@H](C#Cc2cc3ncnc(Nc4ccc(OCc5cccc(F)c5)c(Cl)c4)c3s2)C1`, the inhibition amounted to 2.67%.
As to `O=C(O[C@H]1CN[C@H](C#Cc2cc3ncnc(Nc4ccc(Cc5ccccc5)cc4)c3s2)C1)N1CCOCC1`, the inhibition was 1.87%.
Turning to `CCn1c(-c2nonc2N)nc2ccccc21`, the inhibition amounted to 3.26%.
With `COc1ccc2[nH]c3c4[nH]c5ccc(OC)cc5c4c4c(c3c2c1)C(=O)NC4=O`, the inhibition amounted to 3.43%.
Take `CCn1cc(-c2ccnc3[nH]ccc23)c(-c2cccc(NC(=O)Nc3ccc(OCc4ccccc4)cc3)c2)n1`: the inhibition worked out at 0.81%.
Regarding `Fc1ccc(-c2nn3ncccc3c2-c2ccnc(Nc3ccc4c(c3)OCCO4)n2)cc1`, the inhibition came to 3.45%.
Same read-out and setting: for `CCN1CCC(CC(=O)Nc2n[nH]c3nnc(-c4cccc(F)c4F)cc23)CC1` the value was 2.37%; for `CC(C)COC(=O)c1ccc2c(c1)/C(=C/Nc1ccc(S(N)(=O)=O)cc1)C(=O)N2`, -0.89%.
The same measure, in the same setting: for `COC(=O)Nc1nc2ccc(S(=O)(=O)c3ccc(NC(=O)Nc4cc(C(F)(F)F)ccc4F)cc3)cc2[nH]1` the value was 2.47%.
`CCOc1ccc2c(-c3ccnc(Nc4cccc(C(F)(F)F)c4)n3)cnn2n1`: the inhibition came out at 2.3%.
On the same count and under the same terms, the value for `COc1cccc(-n2ncc3c(N/N=C/c4ccc(F)cc4)ncnc32)c1` was 2.58%.
`COc1cc(Nc2nccc(Nc3ccc4c(C)n[nH]c4c3)n2)cc(OC)c1OC`: the inhibition was 3.05%.
As for `CC1=C(C(=O)Nc2cc(Cl)c3[nH]ncc3c2)C(c2ccc(C(F)(F)F)cc2)CC(=O)N1` (configuration not stated), the inhibition came out at 2.07%.
Consider `CCn1c(-c2nonc2N)nc2c(C#CC(C)(C)O)ncc(OC3CCNCC3)c21`, for which the inhibition amounted to 2.9%.
As to `CNC(=O)c1cccc(C#Cc2cncnc2Nc2ccc(OCc3cccc(F)c3)c(Cl)c2)c1`, the inhibition was 0.17%.
Still for that read-out and setting: the value for `COc1ccc(-c2cc3c(N)ncnc3o2)cc1` was -0.35%; that for `COc1cc(/C=N/Nc2ncnc3[nH]ncc23)ccc1O` was 2.22%; that for `COc1cc2ncn(-c3cc(OCc4ccccc4C(F)(F)F)c(C(=O)N(C)C)s3)c2cc1OC` was 0.2%.
Regarding `NS(=O)(=O)c1ccc(Nc2ncc(-c3ccccc3)o2)cc1`, the inhibition is 2.8%.

As usually defined, the inhibition is the drop in the measured response relative to a control, in per cent.
